Tau fluor counter = Counterscreen qHTS for Inhibitors of Tau Fibril Formation, Fluorescence Polarization. tau K18 P301L Alexa594 fluorescence, heparin fibrillization. 0.93% of 280,000 active. Potency, µM (series often up to 57.7 µM); note: nearly all actives have a fitted effect of over 55% in size
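Human K18 P301L tau (15 uM unlabeled plus 0.24 uM Alexa 594-labeled, final) in 100 mM sodium acetate pH 7 was mixed with compound and 20 uM heparin and incubated 6 hr at 37 C.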
HPGD inh = qHTS Assay for Inhibitors of HPGD (15-Hydroxyprostaglandin Dehydrogenase); 15-hydroxyprostaglandin dehydrogenase [NAD(+)] (Homo sapiens), P15428; purified HPGD, NADH fluorescence kinetic, PGE2 substrate; AID 894, 2007; Potency, µM, usual class: inhibitors; 4.3% of 150,000 active; active = well fitted inhibition curve with a large enough effect, not every such curve was filed as active; inconclusive = small, poorly fitted or top-dose-only effect, or another doubt; inactive = no such curve, though single readings can be large or run the other way
Target sequence (P15428 whole entry, looked up): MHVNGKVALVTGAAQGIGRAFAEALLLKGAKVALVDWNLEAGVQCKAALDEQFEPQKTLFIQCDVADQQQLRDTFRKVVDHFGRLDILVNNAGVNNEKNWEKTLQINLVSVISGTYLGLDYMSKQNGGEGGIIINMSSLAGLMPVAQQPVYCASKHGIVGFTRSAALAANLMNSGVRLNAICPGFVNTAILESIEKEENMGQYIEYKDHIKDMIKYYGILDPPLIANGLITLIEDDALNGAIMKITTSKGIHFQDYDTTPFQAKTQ
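NADH formation kinetics: reaction with 30 uM PGE2 and 1 mM NAD+ (final), 20 nM enzyme, Tris-HCl pH 8 with Tween 20, after 15 min compound preincubation at room temperature. Fluorescence change, last versus first of five reads.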
Tau fibril FP = qHTS for Inhibitors of Tau Fibril Formation, Fluorescence Polarization; Microtubule-associated protein tau (Homo sapiens), P10636; 0.39% of 280,000 active; AID 1468, 2008; K18 P301L tau heparin fibrillization, Alexa594 FP, 6 h; Potency, µM (series often up to 57.7 µM), hits mostly inhibitors; note: nearly all actives have a fitted effect of over 55% in size
Target sequence (P10636 561-689 P618L limits assumed): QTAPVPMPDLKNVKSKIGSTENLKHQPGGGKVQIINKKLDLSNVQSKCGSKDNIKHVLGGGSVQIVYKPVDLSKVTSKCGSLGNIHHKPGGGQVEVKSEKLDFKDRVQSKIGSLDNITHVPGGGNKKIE
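Recombinant K18 P301L […], labeled with Alexa 594 at 0.24 uM over 15 uM unlabeled; heparin inducer 20 uM final; 37 C, 6 hr; FP endpoint.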
NPSR antagonist = qHTS Assay for Antagonists of the Neuropeptide S Receptor: cAMP Signal Transduction. Q6W5P4. CHO-NPSR cells, cAMP TR-FRET, antagonist mode. Potency, µM (top dose mostly 38.3 µM), most hits filed as inhibitors. 1% of 220,000 active. AID 1461, 2008; note: nearly all actives have a fitted effect of over 50% in size
ALDH1A1 block = qHTS Assay for Inhibitors of Aldehyde Dehydrogenase 1 (ALDH1A1); Aldehyde dehydrogenase 1A1 (Homo sapiens), P00352; Purified ALDH1A1, NADH fluorescence, propionaldehyde substrate; Potency, µM (highest dose often 75.3 µM), hits mostly inhibitors; 7.3% of 220,000 active; active = well fitted inhibition curve with a large enough effect, not every such curve was filed as active; inconclusive = small, poorly fitted or top-dose-only effect, or another doubt; inactive = no such curve, though single readings can be large or run the other way
Tau fibril ThT = qHTS for Inhibitors of Tau Fibril Formation, Thioflavin T Binding; Microtubule-associated protein tau (Homo sapiens), P10636; recombinant tau K18 P301L (four-repeat tau fragment), heparin-induced fibrillization, ThT fluorescence; Potency, µM (top dose mostly 57.4 µM), usual class: inhibitors; 2.1% of 270,000 active; note: nearly all actives have a fitted effect of over 55% in size
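Recombinant human tau K18 fragment […] carrying P301L, 15 uM unlabeled plus 0.24 uM Alexa 594-labeled, was fibrillized with 20 uM heparin in 100 mM sodium acetate pH 7 for 6 hr at 37 C; 30 uM ThT fluorescence read after 1 hr.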
Large screens that a line does not name were inactive; [ ] = another dose, or the depositor's remark. Hits are enriched below; roughly 9.5% of the tested compounds scored in any of these assays. Unless noted, calls come from the whole dose curve; as a rule, active = well fitted curve in the direction sought with a large enough effect; inconclusive = small, poorly fitted or top-dose-only effect, or another doubt; inactive = no such curve, though single readings can be large; an effect the other way counts as inactive or inconclusive.

COc1ccc(NS(=O)(=O)/C=C/c2ccccc2)cc1	ALDH1A1 block 2.5µM
COc1ccc(C(=O)N2CCN(c3cccc(Cl)c3)CC2)cc1	none
O=C(CCCN1C(=O)/C(=C/c2cccs2)SC1=S)Nc1ccc(O)c(C(=O)O)c1	Tau fluor counter inconclusive, ALDH1A1 block inconclusive, Tau fibril ThT 8.9µM (no result: HPGD inh)
Cc1nnc2sc(-c3ccncc3)nn12	none
O=C(NCCCNCc1ccccc1)c1ccncc1	ALDH1A1 block 2µM
CN(C)c1ccc(C2=NOC(CN3C(=O)c4ccccc4S3(=O)=O)C2)cc1 (stereo not given)	HPGD inh inconclusive, NPSR antagonist inconclusive, ALDH1A1 block 15.8µM, Tau fibril ThT inconclusive
CC(=O)c1ccc(N=Nc2ccc(N(C)C)cc2)cc1	Tau fibril ThT 1µM (no result: HPGD inh)
C=CCOC(=O)NC(CC(=Nc1ccc(OC)cc1)C(=O)OC)c1ccccc1 (stereo not given)	ALDH1A1 block inconclusive (no result: NPSR antagonist)
COc1ccc(C2=NN(CN3C(=O)C(=O)c4ccccc43)C(c3cccc([N+](=O)[O-])c3)C2)cc1 (stereo not given)	Tau fibril ThT inconclusive (no result: HPGD inh, ALDH1A1 block)
COc1cc(/C=C2\CC/C(=C\c3cc(OC)c(O)c(OC)c3)C2=O)cc(OC)c1O	Tau fluor counter 14µM[quencher], HPGD inh inconclusive, Tau fibril FP inconclusive, Tau fibril ThT 6.3µM
Cc1ccc(C(=O)NCC(c2cccs2)S(=O)(=O)c2cccs2)cc1 (stereo not given)	none (no result: HPGD inh, NPSR antagonist, ALDH1A1 block)
CCCCOC(=O)c1ccc(NC(=O)/C(C#N)=C/c2ccc(C)o2)cc1	none (no result: HPGD inh, NPSR antagonist, ALDH1A1 block)
N#C/C(=C\c1ccc(-c2ccccc2[N+](=O)[O-])o1)C(=O)N1CCOCC1	none (no result: HPGD inh)
CN(C)c1ccc(C(=N)c2ccc(N(C)C)cc2)cc1	none (no result: Tau fluor counter, Tau fibril FP, NPSR antagonist, Tau fibril ThT)
Cc1ccccc1-c1noc(-c2ccccc2C(=O)NCC2CCCO2)n1 (stereo not given)	none (no result: HPGD inh, ALDH1A1 block)
CCN1CCCC1CNC(=O)c1ccc(Sc2ccc(F)cc2)c([N+](=O)[O-])c1 (stereo not given)	Tau fluor counter inconclusive (no result: HPGD inh)
CO/N=C(\c1nonc1N)N1CCN(c2ccc([N+](=O)[O-])cc2Cl)CC1	Tau fluor counter inconclusive, Tau fibril FP inconclusive, ALDH1A1 block inconclusive
Cc1ccc(N2C(=O)c3ccccc3C2Nc2ccc(S(=O)(=O)N3CCCCC3)cc2)nc1 (stereo not given)	Tau fluor counter inconclusive, ALDH1A1 block 14µM
CCc1ccc(NCCC(=O)c2ccc(Cl)cc2)cc1	ALDH1A1 block 1.6µM
O=c1n(-c2ccccc2)c(=O)n2n1CC[C@H]1/C(=N\OC[C@@H](O)COCc3ccco3)[C@H]3O[C@@H]3[C@@H](O)[C@@H]12	none (no result: HPGD inh, NPSR antagonist)
CC1CN(C(=O)c2ccc(C(=O)c3ccccc3)cc2)CC(C)O1 (stereo not given)	HPGD inh 14µM, ALDH1A1 block inconclusive
O=C(Nc1ccc(C2=NCCN2)cc1)c1ccc(C(=O)Nc2ccc(C3=NCCN3)cc2)c([N+](=O)[O-])c1	Tau fluor counter inconclusive, Tau fibril ThT 4.5µM (no result: HPGD inh, ALDH1A1 block)
c1ccc(COc2ccc(OCCN3CCCCC3)cc2)cc1	none
O=C(Cn1c(=O)nc(-c2ccccc2F)c2cc(Cl)ccc21)Nc1ccccc1C(F)(F)F	Tau fibril ThT inconclusive (no result: HPGD inh, NPSR antagonist, ALDH1A1 block)
O=C1SC(c2ccccc2)=C/C1=C\N1CCCCC1	Tau fluor counter inconclusive, ALDH1A1 block inconclusive, Tau fibril ThT inconclusive
COc1cc2ccc([C@H](C)NCC#N)cc2cc1OC	none (no result: Tau fluor counter, Tau fibril FP, NPSR antagonist, Tau fibril ThT)
Oc1ccccc1-c1nc2cnccn2c1Nc1ccc(Cl)cc1	Tau fluor counter 12.6µM[quencher] (no result: HPGD inh, NPSR antagonist, ALDH1A1 block)
COc1ccc(O)c(-c2[nH]ncc2C(=O)c2ccccc2C)c1	ALDH1A1 block 12.6µM
CCn1c(C)cc(C=C2C(=O)c3ccccc3C2=O)c1C	ALDH1A1 block 11µM, Tau fibril ThT 14µM (no result: HPGD inh)
N#CC1=C(N)N(c2ccc(F)cc2)C2=C(C1c1ccc(O)cc1)S(=O)(=O)CC2 (stereo not given)	Tau fluor counter inconclusive, Tau fibril FP inconclusive, ALDH1A1 block 11.2µM, Tau fibril ThT 15.8µM (no result: HPGD inh)
CCC(C)(C)NC(=O)c1cc(C(=O)OC)cc([N+](=O)[O-])c1	none
CCN(CC)c1ccc(/C=C(\C#N)c2ccccn2)cc1	Tau fluor counter inconclusive, ALDH1A1 block inconclusive, Tau fibril ThT inconclusive
C=CCN(CC=C)S(=O)(=O)c1ccc(NC(=S)NC(=O)c2ccc(-c3ccccc3)cc2)cc1	HPGD inh inconclusive, Tau fibril FP inconclusive, ALDH1A1 block 3.2µM
CC1(C)CC(=O)/C(=C(\O)Cc2ccccc2)C(=NCCCCCC(=O)O)C1	none
O=C(NC(c1ccccc1)c1ccccc1)c1ccc(S(=O)(=O)C(F)F)cc1	none (no result: HPGD inh)
CCOc1ccc(CCNC(=O)c2cn(CC)c3ccc(S(=O)(=O)N4CCCCCC4)cc3c2=O)cc1OCC	none (no result: HPGD inh, NPSR antagonist, ALDH1A1 block)
